IMPase Li inh – cell-permeable IMPase inhibitors with lithium potentiation; CHO-M1 cells, IP1 TR-FRET (IP-One), carbachol + lithium; Potency, µM (titrated, usually from 59.4 µM), usual class: inhibitors; 0.35% of 210,000 active; AID 1457; active means well fitted inhibition curve with a large enough effect; inconclusive means small, poorly fitted or top-dose-only effect; inactive means no such curve, though single readings can be large or run the other way;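 further: IP1 builds up when IMPase is blocked and the TR-FRET signal falls; nearly all actives have a fitted effect of over 50% in size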
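Steps: plate 2000 CHO-M1 cells per well and culture 16–30 h; add compound and lithium; incubate 30 min, 37C; add d2-IP1 tracer and Eu cryptate anti-IP1 antibody in lysis buffer; read after 10 min at room temperature.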
IMPase cell inh – IMPase inhibition in cells | AID 901 | CHO-M1 cells, IP1 accumulation, HTRF TR-FRET ratio | 120,000 tested, under 10 active | inhibition (IP1 accumulation), % at 46.1 µM | P97697; active means well fitted curve in the direction sought with a large enough effect in the signal ratio, not every such curve was filed as active; inconclusive means small, poorly fitted or top-dose-only effect, or a change in a side signal; inactive means no such curve, though single readings can be large or run the other way; the % refers to the signal ratio;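 further: cells stimulated with carbachol in lithium chloride buffer; higher means more IMPase inhibition seen as more IP1 and lower FRET ratio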
Target sequence (P97697 whole entry, looked up): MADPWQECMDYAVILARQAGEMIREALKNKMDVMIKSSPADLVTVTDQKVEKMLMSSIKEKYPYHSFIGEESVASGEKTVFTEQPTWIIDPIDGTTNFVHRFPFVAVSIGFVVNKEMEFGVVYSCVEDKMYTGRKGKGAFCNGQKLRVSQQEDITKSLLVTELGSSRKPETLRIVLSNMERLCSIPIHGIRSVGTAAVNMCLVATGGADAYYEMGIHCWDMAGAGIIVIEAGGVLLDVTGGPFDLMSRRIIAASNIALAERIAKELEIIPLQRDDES
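Measured: the HTRF emission ratio (665/620 nm) plus the 620 nm donor channel, each fitted to the Hill equation to give AC50. Cells were CHO-M1 given compounds up to 46 uM and a 30 min carbachol stimulation at 37C.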
PNC inhibitor – perinucleolar compartment assembly inhibition; PC3M PTB-GFP, PNC prevalence imaging, 16 h; active compounds read low; activity change (PNC), negative = inhibition, % at 10 µM; 3.1% of 140,000 active;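 active means readout at or below -70, meaning at least 70% loss of cells showing the perinucleolar compartment, a nuclear body marking cancer cells; inconclusive means readout between -30 and a set limit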
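PC3M cells stably expressing PTB-GFP, 750–1000 cells/well, treated 16 h at 37 °C with compound (23 nl of library stock), in duplicate. After paraformaldehyde fixation and Hoechst stain, imaged at 20x; PNC prevalence scored by image analysis.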
HPGD block – inhibitors of human 15-hydroxyprostaglandin dehydrogenase (HPGD); 4.3% of 150,000 active; P15428; purified HPGD, NADH fluorescence kinetic, PGE2 substrate; Potency, µM, hits mostly inhibitors
Target sequence (P15428 whole entry, looked up): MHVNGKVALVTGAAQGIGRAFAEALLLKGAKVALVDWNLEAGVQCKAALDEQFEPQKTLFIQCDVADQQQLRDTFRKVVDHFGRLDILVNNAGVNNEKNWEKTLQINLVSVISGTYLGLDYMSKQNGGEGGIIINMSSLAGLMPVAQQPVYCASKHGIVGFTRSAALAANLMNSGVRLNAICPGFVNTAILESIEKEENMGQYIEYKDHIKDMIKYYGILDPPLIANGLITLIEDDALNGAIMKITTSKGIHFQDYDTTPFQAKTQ
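20 nM HPGD preincubated 15 min at room temperature with compound in 50 mM Tris-HCl pH 8, 0.01% Tween 20. Started with 1 mM NAD+ and 30 uM prostaglandin E2; NADH fluorescence (360/450 nm) read 5 times over 30-s intervals, last minus first.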
ALDH1A1 inh – inhibitors of human aldehyde dehydrogenase 1A1. P00352. Purified ALDH1A1, NADH fluorescence, propionaldehyde substrate. Potency, µM (highest dose often 75.3 µM), usual class: inhibitors. 7.3% of 220,000 active
Hits are given with their value; . = inactive; ? = inconclusive; / = no result shown; [ ] = another dose, or the depositor's remark. An excerpt weighted towards active compounds, which were near 11% of everything screened. Unless noted, the call rests on the fitted dose curve; in most records, active means well fitted inhibition curve with a large enough effect (not every such curve was filed as active); inconclusive means small, poorly fitted or top-dose-only effect, or another doubt; inactive means no such curve, though single readings can be large or run the other way.

SMILES	IMPase Li inh	IMPase cell inh	PNC inhibitor	HPGD block	ALDH1A1 inh
COc1ccc(CCNC(=O)Cn2nnc(-c3ccccc3F)n2)cc1OC	.	.	.	.	.
C=CCSc1n[nH]c(-c2ccc(OCCCC)cc2)n1	.	.	.	16µM	.
CCS(=O)(=O)N1CCCC(C(=O)NCCc2ccc(OC)c(OC)c2)C1 (configuration not stated)	.	.	.	.	.
CC1C(C#N)=C(N)OC2=C1C(=O)CC(C)(C)C2 (configuration not stated)	.	.	.	?	.
O=C(CSc1cccc[n+]1[O-])Nc1cc2c(cc1Cl)C(=O)c1ccccc1C2=O	.	/	.	.	8.9µM
O=C(CCCCCn1c(=S)[nH]c2ccc(Br)cc2c1=O)NCC1CCCO1 (configuration not stated)	.	.	.	2.82µM	.
Cc1cccc(OCCCC(=O)N2CCCc3ccccc32)c1C	.	.	.	.	.
CCCn1c(-c2ccc(F)cc2)nc2c(NCCN(C)C)nc(C)nc21	.	/	/	?	?
Cc1ccccc1C(=O)NN(C)c1nc2ccccc2nc1C(F)(F)F	5.62µM	.	.	.	.
Cc1ccc([N+](=O)[O-])cc1NC(=O)CN1CCCCC1	.	.	.	.	.
CC(C)NC(=O)NC(=O)CSc1nnc(COc2ccccc2Cl)o1	.	.	.	.	.
O=C(c1ccc(Cl)cc1)c1c[nH]c(C(=O)C(Cl)(Cl)Cl)c1	.	.	.	?	8.91µM
O=C(COC(=O)Cc1ccsc1)NCc1ccc(Cl)cc1	.	.	.	28µM	.
COc1cc(C)c(C(C)C)cc1S(=O)(=O)N1CCOCC1	.	.	.	.	3.16µM
COc1cc(OC)cc(C(=O)N2CCN(Cc3ccccc3Br)CC2)c1	.	/	/	/	?
COc1ccc(NC(=S)Nn2cnnc2)cc1OC	.	/	/	/	4µM
Cc1cccc(-n2c(C)nc3cc(C(=O)NCc4ccc5c(c4)OCO5)ccc32)c1	.	.	.	.	.
COc1ccc(NC(=O)CN2CCCCC2)c([N+](=O)[O-])c1	.	.	-90	.	.
CCC1=C2CC[C@H]3C(=O)N(c4ccccc4)C(=O)[C@H]3[C@H]2[C@@]2(C)C(=O)N(CC(=O)OC)C(=O)N2C1=O	.	/	/	.	.
Cc1ccc(C)c2[nH]c(=O)c(CN(Cc3ccco3)C(=S)NCC3CCCO3)cc12 (configuration not stated)	.	/	/	/	20µM
COc1cccc(/C=N/Nc2ccc(C(=O)O)cc2)c1O	.	/	/	/	.
O=C1C2CC=C(Cl)CC2C(=O)N1CCN1CCOCC1 (configuration not stated)	.	.	.	.	.
O=C(NC(=S)NNS(=O)(=O)c1ccc(Cl)cc1)c1cccnc1	.	/	/	/	7.9µM
Nc1ccc2c(c1)Nc1ccccc1CC2	.	/	/	/	.
Cc1cc([N+](=O)[O-])c2c(c1C)C1C=CCC1C(c1ccccn1)N2 (configuration not stated)	.	/	/	/	8.9µM
SMILES	IMPase Li inh	IMPase cell inh	PNC inhibitor	HPGD block	ALDH1A1 inh
CCCCNC(=O)[C@H](CSCc1ccccc1)N1Cc2ccccc2C1=O	.	/	.	.	?
COC(=O)c1c(NC(=O)c2cccc([N+](=O)[O-])c2)sc(C(N)=O)c1C	.	/	/	/	7.9µM
COc1ccc(NC(=O)N2CCC3(CC2)CCN(C(=O)c2cccc(F)c2)CC3)cc1	.	/	/	.	.
Cc1cc(Cl)ccc1OC(C)C(=O)NCCCn1ccnc1 (configuration not stated)	.	/	/	/	.
O=C(O)CSCC(=O)c1ccccc1	.	.	.	.	14µM
COc1ccc(/C=C(\C#N)C(=O)N2CCOCC2)cc1Br	.	.	.	16µM	?
Cc1cnc(CNc2ncncc2-c2ccc3c(c2)OCO3)cn1	.	/	/	/	.
O=C(O)CCCNc1ccc([N+](=O)[O-])c(NCCCC(=O)O)n1	.	/	/	/	.
Cc1csc(Nc2cccc3ccccc23)n1	.	/	/	/	?
CC1(C)C(=O)Nc2ccccc2N1C(=O)COc1cccnc1[N+](=O)[O-]	.	/	/	/	.
CCNc1ccc(S(=O)(=O)N(C)C)cc1NCC(=O)Nc1ccc(Br)cc1F	.	/	?	.	.
O=C1CSC(=NC2CCCCC2)N1	.	.	?	.	7.9µM
CCC1=Nc2cc(C(=O)N3CCC(C)CC3)ccc2Sc2ccc(C)cc21	/	.	/	/	/
C=CCNC(=O)c1ccc(N(C)S(=O)(=O)c2ccc(OC)cc2)cc1	.	.	.	2.8µM	?
COc1ccc(OCC(=O)N/N=C2/C=C(C)CC2)cc1	.	/	/	/	.
COc1ccc(OCC(O)CNC(=O)Nc2ccccc2)cc1 (configuration not stated)	/	/	/	/	.
O=C(COC(=O)CCCNC(=O)c1ccc(Cl)cc1)NCc1ccccc1Cl	.	.	.	?	4.5µM
CS(=O)(=O)N(CC(=O)NCCSCc1ccco1)c1ccc2c(c1)OCO2	.	/	/	/	?
COCC(=O)N1CCC[C@@]2(CCN(C(=O)Nc3ccccc3)C2)C1	.	/	/	.	.
Clc1ccc(-n2nnnc2-c2ccccc2)cc1	.	.	?	.	.
CCN(CC)C(=O)c1ccc(Nc2nnc(C)c3ccccc23)cc1	.	?	.	2.2µM	4µM
C=CC[C@@H]1C=C[C@@H](O/N=C\C[C@@H]2C=C[C@H](OC(C)=O)[C@H](COC(C)=O)O2)[C@@H](CO)O1	/	/	/	/	.[13.5 µM]
C/C(Cl)=C/CCl	.	/	/	.	?
O=C(CSc1nnc(NC2CCCCC2)s1)Nc1ccc(N2CCOCC2)cc1	.	.	.	.	?
CCN(CC#CCC(O)(c1ccccc1)C1CCCC1)C(C)C (configuration not stated)	.	.	.	.	.
SMILES	IMPase Li inh	IMPase cell inh	PNC inhibitor	HPGD block	ALDH1A1 inh
CCc1ccc(NC(=S)Nn2cnnc2)cc1	.	/	/	/	1.4µM
Cc1ccc(S(=O)(=O)NC(=O)COc2ccccc2C(N)=O)cc1	.	.	?	.	.
CC(C)(C)NC(=O)c1cccc(NC(=O)c2cccc(O)c2)c1	.	.	.	.	.
O=C(CSc1ccc(Cl)cc1)Nc1nnc(-c2cccc([N+](=O)[O-])c2)s1	.	/	?	.	2.51µM
COc1ccc(CCNC(=O)CN(C)S(=O)(=O)c2cccs2)cc1OC	.	.	.	.	.
Cc1cccc(CNc2cc(-c3ccoc3)ncn2)c1	.	/	/	20µM	?
Cc1nnc(SCc2nc3sc4c(c3c(=O)[nH]2)CCCC4)n(N)c1=O	/	/	/	/	22µM
CC(C)CCn1c(Sc2nc3ccccc3o2)nc2c1c(=O)[nH]c(=O)n2C	.	/	.	.	11µM
Cc1nn(-c2ccccn2)c2c1C(=O)C(Br)CC2 (configuration not stated)	.	/	/	/	11µM
C[C@@H](C(=O)O)/C(=C/c1ccc2c(c1)OCO2)C(=O)O	.	/	/	.	.[13.5 µM]
COc1ccc2c(c1)C(=O)[C@H](OC(=O)NS(=O)(=O)c1ccc(C)cc1)[C@@H](c1ccc(OC)c(Br)c1)O2	.	/	/	.	?
O=C(NCCCc1ccccc1)C1CC(=O)N(c2ccc3c(c2)OCCO3)C1 (configuration not stated)	.	?	?	.	.
CC(C)CNC(=O)c1cccc(NC(=O)c2ccc(Cl)c([N+](=O)[O-])c2)c1	.	/	-89	.	.
COc1ccc2c(C)cc(C)nc2n1	.	/	/	.	.[13.5 µM]
COc1ccc(C2=Nc3ccccc3OC2)cc1	.	.	.	.	22.4µM
CCOC(=O)C1=C(C)NC(SCC(=O)OC)=C(C#N)C1c1ccc(C(=O)OC)cc1 (configuration not stated)	.	.	.	?	?

Screens as filed in PubChem BioAssay.
